Measurements from PubChem BioAssay (NCATS).
Records with an inconclusive call do not appear. A number with no mark means an inactive call. Calls follow the shape of the dose curve; as a rule, active = well fitted curve in the direction sought with a large enough effect; inconclusive = small, poorly fitted or top-dose-only effect, or another doubt; inactive = no such curve, though single readings can be large; an effect the other way counts as inactive or inconclusive.

Each compound was assayed against Aldehyde dehydrogenase, mitochondrial (Homo sapiens) (UniProt P05091) (assay: qHTS for Inhibitors of the Aldehyde Dehydrogenase Family (ALDH2) Primary screen (AID 2061308;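 also: plate controls were vehicle for no effect and reference inhibitor for full effect; nearly all actives have a fitted effect of over 55% in size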)). Conditions: ALDH2 enzyme inhibition qHTS, 1536-well; series mostly up to 56 µM; activity change, negative = inhibition: at the top concentration.

| SMILES | activity change, negative = inhibition |
| --- | --- |
| CC1=C2C(=O)C=C(CO)[C@@H]2[C@H]2OC(=O)[C@H](C)[C@@H]2[C@@H](O)C1 | -0.701% |
| COc1c2c(c(C)c3c1C(=O)OC3)O[C@@]1(C)CCC3(C(C)(C)O)OC(=O)CC[C@]3(C)[C@H]1C2 (some centres not stated) | 0.0717% [at 28 µM] |
| CCNC(=O)[C@@H]1CCCN1C(=O)[C@H](CCCN=C(N)N)NC(=O)[C@H](CC(C)C)NC(=O)[C@@H](C)NC(=O)[C@H](Cc1ccc(O)cc1)NC(=O)[C@H](CO)NC(=O)[C@H](Cc1c[nH]c2ccccc12)NC(=O)[C@H](Cc1cnc[nH]1)NC(=O)[C@@H]1CCC(=O)N1 | 17.1% [at 28 µM] |
| COC1=CC(=O)O/C1=C(/OC)[C@@H]1O[C@H]1c1ccccc1 | -3.67% |
| CC(=O)[C@H]1CC[C@H]2[C@@H]3CC=C4C[C@@H](OS(=O)(=O)O)CC[C@]4(C)[C@H]3CC[C@]12C | -4.38% |
| CC(=O)C1CCC(=O)N1Cc1ccccc1 (configuration not stated) | 4.92% |
| COc1cc(/C=C/C(=O)O[C@H]2C[C@@H]3C(C(=O)O)=CO[C@@H](O[C@@H]4O[C@H](CO)[C@@H](O)[C@H](O)[C@H]4O)[C@@H]3[C@H]2C)ccc1O | 10.2% [at 28 µM] |
| CC(=O)O[C@@H]1C[C@@]23C[C@@]24CC[C@H](OC2OC[C@@H](O)[C@H](O)[C@H]2O)C(C)(C)[C@@H]4CC[C@H]3[C@]2(C)CC3OC4(C[C@@H](C)C3[C@@]12C)OCC1(C)OC14 (some centres not stated) | -3.02% [at 16.9 µM] |
| Cc1ncc([N+](=O)[O-])n1CC(O)CN1CCOCC1 (configuration not stated) | -2.13% |
| COc1cc(C(=O)OC(COCCC(C)C)CN2CCOCC2)cc(OC)c1OC (configuration not stated) | -4.83% |
| C=C1C(OC2OC(CO)C(O)C(O)C2O)CC2C(C)(C)C(O)CCC2(C)C1CC/C(C)=C\COC(=O)CC(=O)O (configuration not stated) | 1.95% [at 16.9 µM] |
| C[C@@H]1O[C@@H](O[C@H]2[C@H](OC(=O)[C@]34CCC(C)(C)C[C@H]3C3=CCC5[C@@]6(C)C[C@H](O)[C@H](O[C@@H]7O[C@H](C(=O)O)[C@@H](O)[C@H](O)[C@H]7O)[C@@](C)(CO)C6[C@H](O)C[C@@]5(C)[C@]3(C)C[C@H]4O)O[C@@H](CO)[C@@H]2O)[C@H](O)[C@H](O)[C@H]1O[C@@H]1OC[C@@H](O)[C@H](O[C@H]2OC[C@](O)(CO)[C@H]2O)[C@H]1O (some centres not stated) | 4.26% [at 11.2 µM] |
| Oc1ccc2c(-c3c(-c4ccccn4)nn4c3CCC4)ccnc2c1 | -0.189% |
| COC(=O)CCC1(C)C(C(C)(C)O)C(O)CC2(C)Oc3c(C)c4c(c(OC)c3CC21)C(=O)OC4 (configuration not stated) | 3.65% [at 28 µM] |
| CC1(C)O[C@]23C[C@H]1C[C@H](OC(=O)c1ccoc1)[C@]2(C)[C@@H](OC(=O)c1ccoc1)CCC3(C)O (some centres not stated) | 16.6% [at 28 µM] |
| CC1=C2C3OC(=O)C(C)C3(O)CCC2(C)CCC1 (configuration not stated) | 3.79% |
| COC(=O)[C@]1(C)CCC[C@@]2(C)[C@@H]3CC[C@@H]4C[C@@]3(CC[C@@H]21)C[C@H]4C(=O)O | 6.03% |

These compounds were tested against Retinaldehyde dehydrogenase 3 (Homo sapiens) (UniProt P47895) (assay: qHTS for Inhibitors of the Aldehyde Dehydrogenase Family (ALDH1A3) Primary screen (AID 2061315;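 also: plate controls were DMSO vehicle for no effect and reference inhibitor for full effect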)). Conditions: ALDH inhibition qHTS; series mostly up to 56 µM; activity change, negative = inhibition: at the top concentration.

| SMILES | activity change, negative = inhibition |
| --- | --- |
| Cc1cnn(-c2ccccc2)c1NC(=O)COCc1ccccc1 | 1.91% |
| CC(C)CN(C[C@@H](O)[C@H](Cc1ccccc1)NC(=O)O[C@@H]1CO[C@H]2OCC[C@H]21)S(=O)(=O)c1ccc(N)cc1 | -10.8% |
| COc1cc(O)cc(C)c1C(=O)OC1C(CO)OC(OC2C(O)C(O)C(O)C(O)C2O)C(O)C1O (configuration not stated) | -7.47% [at 28 µM] |
| CC1CCC2C(C(=O)O)=CC3CC(C)(C)CC132 (configuration not stated) | 8.13% |
| C=C[C@H]1[C@H](O[C@@H]2O[C@H](CO[C@@H]3OC[C@](O)(CO)[C@H]3O)[C@@H](O)[C@H](O)[C@H]2O)OC=C2C(=O)OCC[C@H]21 | -13.3% [at 28 µM] |
| C/C=C(\C)C(=O)OC1C=C(C)CC(OC(=O)c2ccc(O)cc2)C2C1(C)CCC2(O)C(C)C (configuration not stated) | -12.4% [at 28 µM] |
| O=C(CCC1CCN(Cc2ccccc2)CC1)c1ccc2c(c1)NCCCC2 | -3.34% |
| Nc1nc(Nc2ccc3c(c2)CCC(N2CCCC2)CC3)nn1-c1cc2c(nn1)-c1ccccc1CCC2 (configuration not stated) | -5.01% |
| CCC1OC(=O)C(C)CC(C)C(=O)/C(C)=C/C(C)C(=O)/C=C/C1(C)O (configuration not stated) | 4.64% |
| CO[C@@]12CC3[C@@H]([C@@H](O)[C@@H](OC(C)=O)C4[C@](C)(COC(C)=O)CCC[C@]34C)[C@@H](C)C1=CC(=O)O2 (some centres not stated) | 4.25% [at 28 µM] |
| Cn1c(=O)c(F)c(Nc2ccc(I)cc2F)c2c(=O)n(CC(O)CO)cnc21 (configuration not stated) | 5.35% |
| CC(C)c1ccc2c(c1)[C@H](O)CC1[C@@](C)(C(=O)O)CCC[C@]21C (some centres not stated) | 7.22% |
| CC(C)[C@@H](C(=O)O)N1Cc2c(cc(O)c3c2O[C@]2(C3)[C@H](C)CCC3C(C)(C)[C@H](O)[C@H](O)C[C@@]32C)C1=O (some centres not stated) | 2.83% [at 28 µM] |
| CNc1nc(Cc2ccccc2)nc2c1CCNC[C@@H]2C | -12.9% |
| COc1c(O)cc2c(c1O)[C@@H]1O[C@H](CO)[C@@H](O)[C@H](O)[C@H]1OC2=O | 10.9% |
| O=S(=O)(c1ccc(S(=O)(=O)n2cnc3ccccc32)cc1)N1CCCCCC1 | -10.9% [at 28 µM] |
| COC(=O)[C@H](O)[C@H]1C(C)(C)[C@H](OC(=O)C(C)C)[C@@]2(O)C(=O)[C@]1(C)C1CC[C@]3(C)C(CC(=O)O[C@H]3c3ccoc3)[C@]13O[C@@H]32 (some centres not stated) | 19.3% [at 16.9 µM] |
| COc1cc(CCO)ccc1O[C@@H]1O[C@H](CO)[C@@H](O)[C@H](O)[C@H]1O | -19.2% |
| COc1c2c(c(C)c3c1C(=O)OC3)OC1(C)CC(O)C(C(C)(C)O)C(C)(CCC(=O)O)C1C2 (configuration not stated) | 8.58% [at 28 µM] |
| CC(CCC1C(C(=O)O)=CC(=O)CC1(C)C)O[C@@H]1O[C@H](CO)[C@@H](O)[C@H](O)[C@H]1O (some centres not stated) | 9.12% |

| SMILES | activity change, negative = inhibition |
| --- | --- |
| CC(=O)OC1CC2(C)C(CCC(C)C23Cc2c(O)cc(CO)c(C=O)c2O3)C(C)(C)C1O (configuration not stated) | 3.14% [at 28 µM] |
| C=CC1(C)CC(OC(=O)/C(C)=C\COC(C)=O)C(C(=C)C(=O)O)C(O)C1C(=C)CO (configuration not stated) | 1.93% [at 28 µM] |
| C[C@@H]1O[C@@H](O[C@H]2[C@@H](OC(=O)[C@]34CCC(C)(C)CC3C3=CCC5[C@@]6(C)C[C@H](O)[C@H](O[C@@H]7O[C@H](C(=O)O)[C@@H](O)[C@H](O)[C@H]7O)[C@@](C)(C(=O)O)C6CC[C@@]5(C)[C@]3(C)CC4)OC[C@H](O)[C@@H]2O)[C@H](O)[C@H](O)[C@H]1O[C@@H]1OC[C@@H](O)[C@H](O)[C@H]1O (some centres not stated) | 7.39% [at 16.9 µM] |
| CC1=C2C(=O)C=C(CO)[C@@H]2[C@H]2OC(=O)[C@H](C)[C@@H]2[C@@H](O)C1 | -14.5% |
| COc1c2c(c(C)c3c1C(=O)OC3)O[C@@]1(C)CCC3(C(C)(C)O)OC(=O)CC[C@]3(C)[C@H]1C2 (some centres not stated) | 1.91% [at 28 µM] |
| CCNC(=O)[C@@H]1CCCN1C(=O)[C@H](CCCN=C(N)N)NC(=O)[C@H](CC(C)C)NC(=O)[C@@H](C)NC(=O)[C@H](Cc1ccc(O)cc1)NC(=O)[C@H](CO)NC(=O)[C@H](Cc1c[nH]c2ccccc12)NC(=O)[C@H](Cc1cnc[nH]1)NC(=O)[C@@H]1CCC(=O)N1 | 2.64% [at 28 µM] |
| COC1=CC(=O)O/C1=C(/OC)[C@@H]1O[C@H]1c1ccccc1 | -15% |
| CC(=O)[C@H]1CC[C@H]2[C@@H]3CC=C4C[C@@H](OS(=O)(=O)O)CC[C@]4(C)[C@H]3CC[C@]12C | 4.59% |
| CC(=O)C1CCC(=O)N1Cc1ccccc1 (configuration not stated) | -10.6% |
| COc1cc(/C=C/C(=O)O[C@H]2C[C@@H]3C(C(=O)O)=CO[C@@H](O[C@@H]4O[C@H](CO)[C@@H](O)[C@H](O)[C@H]4O)[C@@H]3[C@H]2C)ccc1O | -16.2% [at 28 µM] |
| CC(=O)O[C@@H]1C[C@@]23C[C@@]24CC[C@H](OC2OC[C@@H](O)[C@H](O)[C@H]2O)C(C)(C)[C@@H]4CC[C@H]3[C@]2(C)CC3OC4(C[C@@H](C)C3[C@@]12C)OCC1(C)OC14 (some centres not stated) | 6.27% [at 16.9 µM] |
| Cc1ncc([N+](=O)[O-])n1CC(O)CN1CCOCC1 (configuration not stated) | 0.231% |
| COc1cc(C(=O)OC(COCCC(C)C)CN2CCOCC2)cc(OC)c1OC (configuration not stated) | -4.22% |
| C=C1C(OC2OC(CO)C(O)C(O)C2O)CC2C(C)(C)C(O)CCC2(C)C1CC/C(C)=C\COC(=O)CC(=O)O (configuration not stated) | 2.1% [at 16.9 µM] |
| C[C@@H]1O[C@@H](O[C@H]2[C@H](OC(=O)[C@]34CCC(C)(C)C[C@H]3C3=CCC5[C@@]6(C)C[C@H](O)[C@H](O[C@@H]7O[C@H](C(=O)O)[C@@H](O)[C@H](O)[C@H]7O)[C@@](C)(CO)C6[C@H](O)C[C@@]5(C)[C@]3(C)C[C@H]4O)O[C@@H](CO)[C@@H]2O)[C@H](O)[C@H](O)[C@H]1O[C@@H]1OC[C@@H](O)[C@H](O[C@H]2OC[C@](O)(CO)[C@H]2O)[C@H]1O (some centres not stated) | 16.1% [at 11.2 µM] |
| Oc1ccc2c(-c3c(-c4ccccn4)nn4c3CCC4)ccnc2c1 | 21.4% |
| COC(=O)CCC1(C)C(C(C)(C)O)C(O)CC2(C)Oc3c(C)c4c(c(OC)c3CC21)C(=O)OC4 (configuration not stated) | 4.97% [at 28 µM] |
| CC1(C)O[C@]23C[C@H]1C[C@H](OC(=O)c1ccoc1)[C@]2(C)[C@@H](OC(=O)c1ccoc1)CCC3(C)O (some centres not stated) | 9.64% [at 28 µM] |
| CC1=C2C3OC(=O)C(C)C3(O)CCC2(C)CCC1 (configuration not stated) | 5.94% |
| COC(=O)[C@]1(C)CCC[C@@]2(C)[C@@H]3CC[C@@H]4C[C@@]3(CC[C@@H]21)C[C@H]4C(=O)O | 1.38% |
